Assay outcomes deposited in PubChem BioAssay by National Center for Advancing Translational Sciences (NCATS).
Most compounds without a hit are left out; they make up all but 19% or so of the library.
DT40 TDP1 no CPT – qHTS for Inhibitors of human tyrosyl-DNA phosphodiesterase 1 (TDP1): qHTS in cells in absence of CPT; hit rate 15% among 420,000; Potency, µM (highest dose often 46.2 µM), for inactives: at the highest dose activity change, negative = growth inhibition, actives largely listed as inhibitors; DT40 Tdp1-/- hTDP1 cells, no CPT, ATP luminescence, 48 h; AID 686978, 2013; also: nearly all actives have a fitted effect of over 55% in size
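Chicken DT40 Tdp1-/- cells complemented with human TDP1, screened without camptothecin (DMSO vehicle only), 400 cells/well. Compounds pin-transferred, cells incubated at 37 °C for at least 48 hr. Growth read as ATP-dependent luminescence (CellTiter-Glo, 30 min at RT).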
TDP1 inh – inhibitors of human tyrosyl-DNA phosphodiesterase TDP1. hit rate 0.28% among 350,000. Q9NUW8. recombinant TDP1, AlphaScreen DNA substrate cleavage. AID 485290. Potency, µM (series often up to 130 µM), for the others: at the top dose activity change, negative = inhibition, hits mostly inhibitors; also: nearly all actives have a fitted effect of over 40% in size
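Enzyme-compound mixtures sat 15 min at room temperature, followed by a 5 min reaction with 15 nM final substrate and 10 min with AlphaScreen beads. Recombinant human Tdp1 was used at 1 nM final.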
RORgamma inh – blocks mouse ROR gamma transcriptional activity | hit rate 5.4% among 310,000 | Drosophila S2 Gal4-RORgamma UAS-luciferase reporter, 20 h | Potency, µM (top dose mostly 53.6 µM), for inactives: top-dose activity change, negative = inhibition, actives largely listed as inhibitors | AID 2551 | P51450; also: nearly all actives have a fitted effect of over 60% in size
Target sequence (P51450 whole entry, looked up, the tested form may be a part): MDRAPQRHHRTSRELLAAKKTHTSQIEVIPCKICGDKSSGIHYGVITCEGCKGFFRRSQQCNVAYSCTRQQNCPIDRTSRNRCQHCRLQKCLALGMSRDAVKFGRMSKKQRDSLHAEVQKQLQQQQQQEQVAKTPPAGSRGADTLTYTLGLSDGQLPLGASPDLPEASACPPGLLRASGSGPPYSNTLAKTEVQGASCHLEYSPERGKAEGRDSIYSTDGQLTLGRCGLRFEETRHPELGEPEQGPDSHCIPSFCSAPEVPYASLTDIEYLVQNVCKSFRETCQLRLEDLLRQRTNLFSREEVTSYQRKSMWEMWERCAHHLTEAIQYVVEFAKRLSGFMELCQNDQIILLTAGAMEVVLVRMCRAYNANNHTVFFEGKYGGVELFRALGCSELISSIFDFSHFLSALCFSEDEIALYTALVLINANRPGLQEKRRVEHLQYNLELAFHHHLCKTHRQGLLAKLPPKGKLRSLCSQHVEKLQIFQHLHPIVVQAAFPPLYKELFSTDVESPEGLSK
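Schneider cells (Drosophila), stable Gal4 DBD–ROR gamma + UAS-luc; 1 hr cmpd preincubation; Cu2+ induction 700 uM final; 20 hr ambient; luminescence.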
Gal4-VP16 FLuc – inhibits Gal4-VP16 luciferase reporter, ROR gamma counter-screen. Drosophila S2 Gal4-VP16 UAS-luciferase, luminescence, 20 h. Potency, µM (highest dose often 53.6 µM), for inactives: at the top dose activity, negative = inhibition, most hits filed as inhibitors. hit rate 3.5% among 310,000;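 also: Gal4-VP16 expression switched on by copper sulfate through the metallothionein promoter; nearly all actives have a fitted effect of over 50% in size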
TDP1 cell CPT – growth inhibition of DT40 Tdp1-/-;hTDP1 cells with camptothecin (screen for TDP1 inhibitors) | chicken DT40 Tdp1-/-;hTDP1 cells + 20 nM CPT, ATP luminescence, 48 h | Potency, µM (doses to about 46.2 µM), for inactives: top-dose activity change, negative = growth inhibition, hits mostly inhibitors | hit rate 12% among 420,000 | AID 686979; also: nearly all actives have a fitted effect of over 55% in size
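Cell growth measured by CellTiter-Glo luminescence after a minimum 48 h, 37 C compound exposure with 20 nM CPT in Tdp1-knockout DT40 cells stably expressing hTDP1, seeded 400/well; qHTS titration format.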
The depositor's hits bear a star; u = inconclusive; x = no result shown; [ ] = dose if it differs, or a comment. Calls follow the shape of the dose curve; as a rule, active = well fitted curve in the direction sought with a large enough effect; inconclusive = small, poorly fitted or top-dose-only effect, or another doubt; inactive = no such curve, though single readings can be large; an effect the other way counts as inactive or inconclusive. % is scaled to controls: 0 for no effect and ±100 for the full control effect; potency is read from the fitted curve at half-maximal effect.

SMILES	DT40 TDP1 no CPT	TDP1 inh	RORgamma inh	Gal4-VP16 FLuc	TDP1 cell CPT
Cc1ccccc1OCC(=O)N(Cc1ccco1)c1c(N)n(Cc2ccccc2)c(=O)[nH]c1=O	-12.6%	0.3%	x	x	-17.8%
C/C(=N\NC(=O)C(=O)Nc1ccc(C)c(Cl)c1)c1ccncc1	2.31µM*	x	u	u	1.64µM*
S=C(NCCN1CCOCC1)Nc1cccc2ccccc12	4.4%	0.0%	u	u	9.0%
CCn1c(N2CCN(S(=O)(=O)c3ccccc3C(F)(F)F)CC2)nc2ccccc21	16.4µM*	2.9%	25.5%	-1.8%	u
C/C(=N\NC(=O)c1ccc([N+](=O)[O-])cc1)c1c(O)cc(C)oc1=O	u	5.3%	0.631µM*	u	u
CC[C@H](C(=O)[C@H](C)[C@H](O)[C@H](C)CCc1ccc(C)c(O)c1C(=O)O)[C@H]1O[C@](CC)([C@@H]2CC[C@@](O)(CC)[C@H](C)O2)C[C@H]1C	x	13.8%[21 µM]	u	6.31µM*	x
COCc1[nH]nc2c1C(c1ccc(OC)c(OC)c1)C(C#N)=C(N)O2 (configuration not stated)	-15.5%	5.0%	-11.3%[10 µM]	6.9%	-0.5%
O=C(Oc1cccc(NC(=O)c2ccco2)c1)c1cccc(S(=O)(=O)N2CCCC2)c1	-13.9%	4.5%	u	-4.8%	-22.0%
CCCc1cc(=O)[nH]c2nnc(SC(C)CC)n12 (configuration not stated)	1.2%	-2.6%	x	x	-11.1%
C[C@H](NC(=O)c1[nH]cnc1C(=O)Nc1ccccc1F)c1ccccc1	16.4µM*	x	x	x	u
COc1ccc(NC(=O)c2cccnc2NCCc2ccccc2)cc1	u	0.0%	u	-1.7%	20.6µM*
COc1ccc(C2=CC(c3c(C)nn(-c4ccccc4)c3Cl)n3nnnc3N2)cc1OC (configuration not stated)	14.6µM*	8.3%	-2.7%	9.1%	u
CC(=O)Nc1ccc(S(=O)(=O)N2CC3(C)CC2CC(C)(C)C3)cc1 (configuration not stated)	u	5.5%	3.5%	-1.6%	-5.6%
C[C@]12CCC(=O)C=C1CCC1C2C(O)C[C@]2(C)C1CC[C@]2(O)C(=O)COC(=O)CCC(=O)O (some centres not stated)	-7.2%	8.6%	2.7%	1.2%	4.4%
C=CCSc1n[nH]c(-c2cccs2)n1	-2.6%	-2.5%	11.2µM*	u	0.6%
CCN(CC)c1ccc(C(=O)N2CCC(c3ccncc3)CC2)cc1	3.26µM*	0.5%	x	x	20.6µM*
Cc1cccc(-n2c(SCC(=O)N3CCC(C(=O)O)CC3)nc3ccccc3c2=O)c1C	-1.8%	12.5%	34.0%	-18.5%	-5.9%
Cc1ccc(C)c(N2CCN(C(=O)c3ccccc3Br)CC2)c1	16.4µM*	4.5%	-15.2%	-1.1%	20.6µM*
COc1ccccc1CNC(=O)c1cc(-c2ccccc2)n[nH]1	u	5.6%	x	x	-6.0%
O=C1CCC[C@@H]2C[C@@]3(C[C@@H]4CCN1[C@H]24)Nc1cc(Cl)c(Cl)cc1NC3=NCc1ccccc1	20µM*	x	x	x	18.4µM*
Cc1cn(CCC(=O)Nc2ccccc2N2CCOCC2)c2ccccc12	u	5.5%	39.9%	1.6%	-27.8%
COC(=O)c1ccc(NC(=O)CSC2=Nc3ccccc3C3CC=NN23)cc1 (configuration not stated)	23.1µM*	4.2%	-22.5%	-2.2%	23.1µM*
O=C(O)c1ccccc1Sc1ccccc1S(=O)(=O)NC1CCCCC1	-7.8%	6.8%	-8.2%	-4.9%	4.7%
O=C(N/N=C\c1ccc(Br)o1)C1COc2ccccc2O1 (configuration not stated)	22.5%	-9.4%	-44.8%	-13.2%	-13.8%
NC(=S)N/N=C/c1ccc(Br)o1	-15.4%	3.6%	3.55µM*	u	-19.5%
SMILES	DT40 TDP1 no CPT	TDP1 inh	RORgamma inh	Gal4-VP16 FLuc	TDP1 cell CPT
COc1cccc(/C=N/NC(=O)c2cc3c(OC)ccc(OC)c3[nH]2)c1O	4.11µM*	x	1.58µM*	2.82µM*	6.51µM*
CC1CC(C)CN(c2ncc3c(n2)CC(c2ccccc2)CC3=O)C1 (configuration not stated)	10.3µM*	-1.0%	-41.1%[10 µM]	-3.2%	11.6µM*
Cn1c(/C(C#N)=C(\O)c2ccc(Br)s2)nc2ccccc21	u	u	3.55µM*	u	21.7%
O=C(CCS(=O)(=O)c1nc(-c2cccs2)cc(C(F)(F)F)n1)Nc1cc(Br)ccc1O	1.16µM*	8.8%	x	x	0.651µM*
C#CCOCCOCCOCCNc1nc(N2CCN(C(=O)CCCCCCCCCCNC(=O)Cn3cc(C[C@@H](C)O)nn3)CC2)nc(N2CCN(C(=O)CCCCCCCCCCNC(=O)[C@H](CCCCN)n3cc(CCCC(=O)O)nn3)CC2)n1	1.4%	6.5%	x	x	u
CCOC(=O)c1cc(C)sc1NC(=O)CN1CCN(C(=O)c2ccco2)CC1	u	4.2%	-2.3%	5.9%	23.1µM*
c1ccc2c(c1)OCC(c1csc3ncnc(N4CCCCC4)c13)O2 (configuration not stated)	u	2.4%	32.1%	-10.5%	u
COc1ccc2oc(C(=O)OC(C)C(=O)N3CCC(C)CC3)c(C)c2c1 (configuration not stated)	14.6µM*	-0.1%	x	x	u
Nc1c(Cl)cc(C2=NCCn3nc4cc([N+](=O)[O-])ccc4c32)cc1Cl	18.4µM*	9.2%	x	x	u
O=C(NCc1ccco1)c1cc(C(=O)C2CCCCC2)c[nH]1	u	-6.7%	11.0%	13.5%	-15.3%
COc1ccc(N(CC(=O)Nc2ccc(C)c(C)c2)C2=NC3CS(=O)(=O)CC3S2)cc1 (configuration not stated)	-1.4%	x	u	-27.0%	12.1%
O=C(NC(=S)Nc1cccc2cccnc12)c1ccccc1	-34.0%	-2.0%	2.24µM*	6.31µM*	-13.1%
N=C(N)N	-2.4%	8.5%[56.1 µM]	-0.8%	6.4%	-5.5%
COc1ccc2c(c1)-c1nc(/N=C/c3c(O)ccc4ccccc34)sc1CC2	u	8.2%	15.8µM*	u	u
Cc1ccc(SCCN2CCC(NC(=O)OCc3ccccc3)CCC2=O)cc1 (configuration not stated)	17.8µM*	x	1.9%	0.0%	u
COc1ccc(NC(=O)Nc2cccc3c2O[C@H](CN(C)S(=O)(=O)c2cccs2)[C@@H](C)CN([C@H](C)CO)C3=O)cc1	u	2.9%	x	x	u
Cc1ccc(N2C(=O)c3ccccc3C2C(=O)c2ccc(C)c(C)c2O)cc1 (configuration not stated)	18.4µM*	7.6%	-14.9%	-3.6%	u
CCOC(=O)C1CCN(C(=S)Nc2cc(C)ccc2C)CC1	u	0.6%	17.8µM*	u	-12.0%
CCOC(=O)C1C(c2ccc(C(=O)O)cc2)NC(=O)NC1(O)C(F)(F)F (configuration not stated)	-3.9%	1.1%	21.5%	0.0%	2.0%
CCn1c(=O)c(C(=O)NNC(=O)c2ccccc2F)c(O)c2ccccc21	18.4µM*	-0.2%	7.94µM*	u	u
Cc1ccc(NC(=S)N2CCCC2)cc1	-15.3%	6.2%	0.8%	26.8%	1.7%
Cn1c2c(c(=O)n(C)c1=O)C(CC(=O)Nc1ccccc1)C(=O)N2 (configuration not stated)	-9.2%	2.2%	-10.8%	0.9%	-10.4%
Cc1ccc(C)c(Cn2cc(S(=O)(=O)c3ccc(Cl)cc3)c(=O)c3cc(F)ccc32)c1	25.9µM*	-1.3%	x	x	u
CCOC(=O)[C@]12CCC=C1N(Cc1cccc3ccccc13)C(=O)[C@H](CC(=O)NCc1ccc(OC)c(OC)c1)C2	16.4µM*	x	x	x	u
